High-throughput results deposited in PubChem BioAssay by several laboratories.
Shown are actives, neighbours in structure and some others; about 1.7% of the full set was active somewhere.
CCHFV vOTU inh: CCHFV vOTU protease inhibitors, primary screen, biochemical, Pep-AMC substrate, fluorescence; Crimean-Congo hemorrhagic fever virus L polyprotein viral ovarian tumor (vOTU) protease …; inhibition, % at 11.5 µM; 370,000 tested, 0.55% active; in the data active means inhibition above about 30%; further: 0% = vehicle wells with enzyme and 100% = no enzyme wells
SSB-PriA inh: inhibitors of Klebsiella pneumoniae PriA binding to SSB C-terminal tail, primary screen, biochemical, AlphaScreen; AlphaScreen SSBct-PriA binding, biotinylated peptide; 430,000 tested, 0.6% active; inhibition, % at 33 µM; in the data active means inhibition mostly above about 37%, no sharp cut-off; inactive means mostly below about 20%;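 further: plate controls were negative control peptide for no effect and reference peptide for full effect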
SARS 3CLpro inh: SARS-CoV 3CLpro protease inhibitors, primary screen, biochemical, quenched FRET; Replicase polyprotein 1ab (Severe acute respiratory syndrome coronavirus), P0C6X7; recombinant SARS-CoV 3CLpro, quenched FRET peptide cleavage; inhibition, % at 6 µM; 290,000 tested, 0.14% active; AID 1706, 2009; in the data active means inhibition above about 12%
RecA splice inh: Mtb RecA intein splicing inhibitors, primary screen, biochemical, fluorescence, HTS. cell-free RecA intein splicing. inhibition, % (concentration not given with the values). 290,000 tested, 0.75% active; in the data active means inhibition above about 30%;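 further: 0% = vehicle wells and 100% = reference inhibitor control wells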
VHR inh abs: VHR1 phosphatase inhibitors, primary screen, biochemical, absorbance, uHTS. Dual specificity protein phosphatase 3 (Homo sapiens), P51452. recombinant VHR phosphatase, pNPP absorbance. inhibition, % at 13.3 µM. 290,000 tested, 0.52% active. AID 1654, 2009; in the data active means inhibition above about 50%
Target sequence (P51452 whole entry, looked up): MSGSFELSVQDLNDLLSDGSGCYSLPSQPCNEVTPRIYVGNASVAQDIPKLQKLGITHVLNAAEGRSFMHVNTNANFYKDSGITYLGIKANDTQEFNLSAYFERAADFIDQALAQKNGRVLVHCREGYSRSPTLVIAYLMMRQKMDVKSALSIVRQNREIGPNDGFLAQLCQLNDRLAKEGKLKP
The depositor's hits bear a star.

CCC(NC(=O)c1ccc2c(c1)c(C)c(C)n2Cc1ccc(Cl)cc1)c1ccccc1 (centres undefined) was read as CCHFV vOTU inh 10.3.
`Cc1cccc(NC(=O)CN2CCC(C(N)=O)CC2)c1C` gave SSB-PriA inh 10.0.
Screening Cc1nc2scc(-c3cccs3)c2c(=O)[nH]1 returned CCHFV vOTU inh -0.6, SSB-PriA inh 4.1, SARS 3CLpro inh 2.6, RecA splice inh -1.5 and VHR inh abs 54.7*.
CCN1CCN(c2cc(N3CCN(C(=O)c4ccco4)CC3)c3c4c(onc24)-c2ccccc2C3=O)CC1 was read as SSB-PriA inh 76.2*, SARS 3CLpro inh -2.6, RecA splice inh 12.0 and VHR inh abs 5.3.
Screening O=C(Nc1ccccc1Oc1cccnc1)C1CCCN(Cc2ccc(F)cc2)C1 (centres undefined) returned CCHFV vOTU inh -5.8, SSB-PriA inh 2.6, SARS 3CLpro inh -2.8, RecA splice inh 2.6 and VHR inh abs 57.1*.
O=C(CN1C(=O)/C(=C\c2ccco2)SC1=S)Nc1ccc(O)cc1C(=O)O was read as CCHFV vOTU inh 30.9*, SSB-PriA inh 0.5, SARS 3CLpro inh 0.7, RecA splice inh 14.1 and VHR inh abs -5.0.
For COc1ccc(C2(C)NN=C3Sc4ccccc4N32)cc1 (centres undefined) the results were SSB-PriA inh 41.0*.
For CCOC(=O)c1cc2c(s1)-c1c(C)cccc1OC2 the results were CCHFV vOTU inh -39.3, SSB-PriA inh -46.1, SARS 3CLpro inh -2.9, RecA splice inh -13.8 and VHR inh abs 8.2.
Screening Cc1nnc(SCC(=O)c2ccc(Oc3ccccc3)cc2)s1 returned SSB-PriA inh 2.0.
Cc1ccc2c(c1)c1c(n2CC(O)Cn2c(C)nc3ccccc32)CCCC1 (centres undefined) was read as CCHFV vOTU inh 4.3, SSB-PriA inh -9.2, SARS 3CLpro inh 0.2, RecA splice inh 2.4 and VHR inh abs -18.5.
`O=C(NCCCN1CCN(c2ccccc2)CC1)c1ccccc1Cl` gave SSB-PriA inh 6.0.
COc1ccc2oc(C(=O)Nc3nc(-c4ccccn4)cs3)c(C)c2c1 was read as CCHFV vOTU inh 6.0, SSB-PriA inh 42.1* and RecA splice inh -0.8.
`C#CCN(C)Cc1ccc(O)c2ncccc12` gave SSB-PriA inh 109.5*.
For O=S(=O)(c1ccc(C(F)(F)F)cc1)N1CCC(CSc2ccccn2)CC1 the results were SSB-PriA inh 3.0.
Screening COc1ccc(C)c2sc(NC(=O)c3ccn(C)n3)nc12 returned SSB-PriA inh -26.0.
For Cc1ccc(C(=O)N/C(=C\c2ccco2)C(=O)NCCCn2ccnc2)cc1 the results were CCHFV vOTU inh -11.3, SSB-PriA inh 102.6*, SARS 3CLpro inh -3.0, RecA splice inh -0.7 and VHR inh abs 20.9.
`CC(=O)N1CCc2c(sc(NC(=O)Cc3ccc(C)cc3C)c2C#N)C1` gave CCHFV vOTU inh 10.0, SSB-PriA inh -3.0, SARS 3CLpro inh -5.5, RecA splice inh 0.7 and VHR inh abs 57.7*.
`CCCCc1ccc(N2C(=O)[C@@H]3C(CC(N)=O)NC4(C(=O)Nc5ccc(F)cc54)[C@@H]3C2=O)cc1` (some centres undefined) gave CCHFV vOTU inh 5.4, SSB-PriA inh 7.0, SARS 3CLpro inh -1.8, RecA splice inh 1.1 and VHR inh abs 51.2*.
COc1ccc(OC)c2sc(NC(=O)CN3C(=O)CCC3=O)nc12 was read as SSB-PriA inh -3.0.
Screening CCCCCCCCCCCCCCSCc1ccc(O)c2ncccc12 returned SSB-PriA inh 57.5.
Screening COc1cccc(NC(=S)NCc2ccc3c(c2)cc(C)n3C)c1 returned CCHFV vOTU inh -0.1, SSB-PriA inh 23.7, SARS 3CLpro inh 4.2, RecA splice inh 5.0 and VHR inh abs 1.7.
